Data reported in PubChem BioAssay (NCI).
Where “and” joins values, the source holds several entries; their conditions need not be identical. Equal values may be shown once. The panel holds about 79,000 compounds, 15% with a hit somewhere; the sample as a whole holds those more often. No stated cut-off is given here; in the data, active means growth inhibition above about 70%; inactive means the rest.

How the values were obtained:
[1] = NCI Yeast Anticancer Drug Screen. Data for the rad50 strain (AID 155);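 further: 0% = growth of vehicle-only cultures of the same strain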; details: S. cerevisiae rad50 strain growth inhibition, active compounds read high; at 50.0 µM unless noted
How it was run: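 Yeast carrying a defined DNA repair defect were exposed to test compounds, and growth was compared with vehicle-treated controls to give percent inhibition.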

[2] = NCI Yeast Anticancer Drug Screen. Data for the mec2-1 strain (AID 157); details: S. cerevisiae mec2-1 strain, active compounds read high; at 50.0 µM unless noted
How it was run: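 Test agents were screened against the mec2-1 yeast strain, with defined DNA repair or cell cycle alteration. Growth was scored as inhibition against vehicle-only controls.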

[3] = NCI Yeast Anticancer Drug Screen. Data for the sgs1 mgt1 strain (AID 161);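 further: 0% = growth of cultures given vehicle only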; details: S. cerevisiae sgs1 mgt1 strain, active compounds read high; at 50.0 µM unless noted
How it was run: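 Mutant yeast exposed to compound; growth scored against vehicle-only wells.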

[4] = NCI Yeast Anticancer Drug Screen. Data for the cln2 rad14 strain (AID 165);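 further: 0% = growth equal to vehicle treated cultures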; details: S. cerevisiae cln2 rad14 strain, active compounds read high; at 50.0 µM unless noted
How it was run: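 Growth of compound-exposed yeast (cln2 rad14 genotype) measured and expressed as inhibition relative to vehicle.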

[5] = NCI Yeast Anticancer Drug Screen. Data for the bub3 strain (AID 167); details: S. cerevisiae bub3 mutant strain, active compounds read high; at 50.0 µM unless noted
How it was run: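 Compounds were applied to a genetically altered yeast strain carrying a cell-cycle control defect. Growth inhibition was scored against vehicle-treated controls.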

[6] = NCI Yeast Anticancer Drug Screen. Data for the mlh1 rad18 strain (AID 175); details: S. cerevisiae mlh1 rad18 strain growth inhibition, active compounds read high; at 50.0 µM unless noted
How it was run: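 In this whole-cell yeast screen, a strain with altered DNA damage repair is challenged with compound, and its growth is measured against matched vehicle-treated controls.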

Measured: growth inhibition

CC1(C)CC2(Nc3ccccc3N2)C2=C(O1)C(=O)OC2
inactive: [1] 9.45% | [2] -8.25% | [3] -18.7% | [4] -1.3% | [5] -6.15% | [6] -10.6%

CCCCCCCCC(=O)NCCOC
inactive: [1] 10.9% | [2] 2.8% | [3] 5.8% | [4] -20.8% | [5] -2.95% | [6] 10.6%

Fc1c(F)c(-c2c(F)c(F)c(S)c(F)c2F)c(F)c(F)c1S
inactive: [1] -1.15% | [2] 3.75% | [3] 21.3% | [4] 3.05% | [5] 0.7% | [6] -21.9%

Nc1nc(CCCCc2ccc(NC(=O)CBr)cc2)c(CCCCc2ccccc2)c(=O)[nH]1
inactive: [1] 27.6% | [2] 11.3% | [3] 34.7% | [4] 24.8% | [5] -3.1% | [6] 11.4%

OC1(Cc2ccccc2)CCCCCC1
inactive: [1] -2.3% | [2] 1.3% | [3] 2.15% | [4] -64.7% | [5] -0.95% | [6] 1.95%

COc1ccc2c(c1)-c1c(ccc(OC)c1O)CC(c1ccccc1)[N+](C)(C)CC2 (stereo not given)
inactive: [1] -5.8% | [2] 10.7% | [3] -5.55% | [4] -12.4% | [5] 2.25% | [6] -2.5%

COC(=O)C(=O)C1(c2ccccc2)C(=O)C(c2ccccc2)=CC1O (stereo not given)
inactive: [1] 15.3% | [2] 10.5% | [3] 10.1% | [4] 0.7% | [5] 8.4% | [6] 18.6%

CCCC(C)C(=O)OC(CC)CC (stereo not given)
inactive: [1] 31.4% | [2] 1.55% | [3] 13.1% | [4] -18.2% | [5] 5.65% | [6] 11.4%

CC(C)CC1N=C(NN=C(CCl)CCl)OP1(=O)NCCCCCCNP1(=O)OC(NN=C(CCl)CCl)=NC1CC(C)C (stereo not given)
inactive: [1] 13.4% | [2] 5.05% | [3] 2.95% | [4] 4.75% | [5] 24.8% | [6] 37.6%

COC1/C=C/OC2(C)Oc3c(C)c(O)c4c(O)c(c(C5SCCS5)c(O)c4c3C2=O)NC(=O)C(C)=C/C=C\C(C)C(O)C(C)C2OC(C)(C)OC(C1C)C2C (stereo not given)
inactive: [1] 2.15% | [2] 33% | [3] 22.8% | [4] 15.6% | [5] 14.4% | [6] 38%

ClCCOCCOc1ccc(C2CCCCC2)cc1
inactive: [1] 12.9% and -1.65% | [2] 11.9% and -0.75% | [3] 56% and -3.65% | [4] 24.1% and -10.8% | [5] 28.2% and 31.4% | [6] 13.8% and 9.05%

CC(=O)Oc1ccc(N2CC=C(c3ccccc3)CC2)cc1
inactive: [1] -6.7% | [2] -13.5% | [3] -9.75% | [4] -8.35% | [5] -9.45% | [6] -4.45%

O=C1CSC(c2ccccc2Cl)N1c1n[nH]c(=S)s1 (stereo not given)
inactive: [1] -13.8% | [2] -17.6% | [3] -9.5% | [4] -55% | [5] -23.6% | [6] 1%

CC(N)C(=O)NO (stereo not given)
inactive: [1] -20.4% | [2] -24.6% | [3] -16.2% | [4] -40.6% | [5] 4.85% | [6] -36%

COc1cccc(NC(=O)NCCCl)c1OC
inactive: [1] -1.2% | [2] 11.8% | [3] 11.6% | [4] 41% | [5] -3.8% | [6] 22.4%

Cc1ccc(C(=O)O)cc1
inactive: [1] 2.95% | [2] -17% | [3] 0.65% | [4] -15.6% | [5] 8.85% | [6] -2.2%

O=C(O)c1ccc([N+](=O)[O-])cc1Br
inactive: [1] 3.5% | [2] -2.85% | [3] -4.65% | [4] -45% | [5] -23.6% | [6] 6.2%

O=C1CCC(=O)N1C(c1ccccc1)c1ccccc1
inactive: [1] -10.4% | [2] 6.95% | [3] 5.85% | [4] -30.9% | [5] 20.9% | [6] -6.2%

O=S1(=O)C(c2cccc(F)c2)=C(O)c2cc3ccccc3nc21
inactive: [1] 15.8% | [2] 5.45% | [3] 11.6% | [4] -20.6% | [5] -23.8% | [6] 9.45%

Clc1ccc(-c2cn3c(nc4ccccc43)c(-c3ccccc3)n2)cc1
inactive: [1] -7.65% | [2] 1.4% | [3] -10.1% | [4] 2.35% | [5] -22.5% | [6] -16%

CCCCCCCCCOc1ccc(C=Nc2ccc(C)cc2)cc1
inactive: [1] -4.3% | [2] 7.8% | [3] -2.55% | [4] -18.9% | [5] -10.9% | [6] -4.65%

Nc1nc(=S)[nH]c(=S)[nH]1
inactive: [1] 22.9% | [2] 19.4% | [3] 10.9% | [4] 2.7% | [5] 17.2% | [6] -4.45%

CCCCCC(=O)OCCSCCOC(=O)CCCCC
inactive: [1] 4.55% | [2] 1.3% | [3] -5.85% | [4] -39.1% | [5] 10.8% | [6] 0.2%

CCC(C)(O)c1cn(-c2ccc(Cl)cc2)nn1 (stereo not given)
inactive: [1] -31.4% | [2] -32.9% | [3] -4.4% | [4] 16.4% | [5] -6.55% | [6] 0.25%

Cc1ccc(S(=O)(=O)C2CC(=O)N(c3ccc(F)c(Cl)c3)C2=O)cc1 (stereo not given)
inactive: [1] -26.6% | [2] 4.55% | [3] -7.6% | [4] -19.2% | [5] 4.2% | [6] -11.7%

CCC(C)C/C(C)=N/Nc1ccc([N+](=O)[O-])cc1[N+](=O)[O-] (stereo not given)
inactive: [1] -0.4% | [2] 7.85% | [3] 0.65% | [4] -16.4% | [5] 12.7% | [6] -6.25%

O=c1c2cc(O)c(O)cc2oc2cc(O)c(C3OC(CO)C(O)C(O)C3O)c(O)c12 (stereo not given)
inactive: [1] 14.2% | [2] 1.1% | [3] -27.7% | [4] 6.45% | [5] -41.4% | [6] -77.1%

CC(=O)C(CCC#N)(CCC#N)C(C)=O
inactive: [1] -18.6% | [2] -24.6% | [3] -4.8% | [4] -5.95% | [5] -1.45% | [6] -16.1%

CCOC(=O)Nc1nc2ccccc2n1CN1CCCC1
inactive: [1] -4.7% | [2] -17.9% | [3] -11.3% | [4] 3.65% | [5] 22.4% | [6] 18.8%

O=C1NCC(CCl)O1 (stereo not given)
inactive: [1] 8.3% | [2] -12.2% | [3] -2.15% | [4] 9.3% | [5] 18.1% | [6] 1.9%

O=C1/C(=C/c2cccc(Br)c2)Cc2ccccc21
inactive: [1] 20.9% | [2] -7.9% | [3] 12.3% | [4] 18.1% | [5] -1.35% | [6] 15.8%

O=C1CSC(c2c[nH]c3ccccc23)N1c1ccc(Cl)cc1 (stereo not given)
inactive: [1] -33.9% | [2] -25.5% | [3] -46.2% | [4] -3.55% | [5] -28.9% | [6] -30.4%

CN1c2ccccc2N(C)C23N(C)c4ccccc4N(C)C12N(C)c1ccccc1N3C (stereo not given)
inactive: [1] -33% | [2] 1.8% | [3] -67.4% | [4] 18.7% | [5] -22.1% | [6] -20.9%

C=C1CC(C2OCOC3COCOC32)OC1=O (stereo not given)
inactive: [1] -44.1% | [2] -12.9% | [3] -14.8% | [4] -22.6% | [5] 17.2% | [6] -2.1%

O=C1OCC(c2ccccc2)=C1c1ccccc1
inactive: [1] 22.3% | [2] -3% | [3] 20.3% | [4] -16% | [5] 6.35% | [6] 16.6%

C1=C(N2CCCC2)C(=[N+]2CCCC2)C(N2CCCC2)=C1
inactive: [1] 3.65% | [2] -2.45% | [3] 5.55% | [4] -7.25% | [5] 1.5% | [6] 9.15%

CN(C)C(C#CCO)c1ccccc1 (stereo not given)
inactive: [1] -30.5% | [2] -13.2% | [3] 1.45% | [4] -3.55% | [5] -9.7% | [6] 4.8%

C[C@]12C=CC(=O)C=C1CC[C@@H]1[C@@H]2C(=O)C[C@@]2(C)[C@H]1CC[C@]2(O)C(=O)COC(=O)CSc1c2ccccc2nc2ccccc12
inactive: [1] 35.6% | [2] 5.8% | [3] 8.15% | [4] 24.8% | [5] -9.4% | [6] 19.3%

Clc1ccc2[nH]ncc2c1
inactive: [1] 8.9% | [2] -36.1% | [3] -5.9% | [4] -7.95% | [5] 7.55% | [6] 18.1%

CC(O)C(=O)OCCOc1ccc(Cl)cc1Cl (stereo not given)
inactive: [1] 7.75% | [2] 10.3% | [3] 27.3% | [4] -38.1% | [5] 31.3% | [6] 28.2%
